The results in this text go back to PubChem BioAssay (NCATS).

Each structure is given as a SMILES string. Results filed as inconclusive are left out. Activity calls are given as the source filed them. The call rests on the fitted dose curve; in most records, active means well fitted cell-killing curve with a large enough effect; inconclusive means small, poorly fitted or top-dose-only effect, or effect the other way; inactive means no such curve, though single readings can be large or run the other way. Non-standard residues stand in square brackets, D forms with d. Residues, ends and D or L forms follow the SMILES beside them. *: point of attachment. Nva = CCC[C@H](N)C(=O)O; Cbz = O=C(OCc1ccccc1)*
Potency means the concentration at half of the fitted maximal effect.

A short description of this experiment: Quantitative High-Throughput drug screen in 47 multiple myeloma cell lines against the NCATS MIPE library collection: OCIMY5_PLB cell viability assay (AID 1918988). Further: nearly all actives have a fitted effect of over 65% in size. The conditions noted are these: OCI-MY5 myeloma viability, ATP luminescence, 48 h; series mostly up to 45.8 µM. The source says: PI: Beverly A. Mock Ph.D.
Laboratory of Cancer Biology and Genetics,
Center for Cancer Research, National Cancer Institute,
National Institute of Health, Bethesda, Maryland
Drug resistance and disease progression are common in multiple myeloma (MM) patients, underscoring the need for new therapeutic combinations. […] We hypothesized that effective combinations would reduce MYC expression and enhance p16 activity. […] These preclinical data identify potentially useful drug combinations for evaluation in drug-resistant MM and reveal potential mechanisms of combined drug sensitivity.
Described herein is the primary MIPE qHTS used to cherrypick compounds. Validated compounds were then further tested for potential synergistic activiy.
[1] Peat TJ, Gaikwad SM, Dubois W, Gyabaah-Kessie N, Zhang S, Gorjifard S, Phyo Z, Andres M, Hughitt VK, Simpson RM, Miller MA, Girvin AT, Taylor A, Williams D, D'Antonio N, Zhang Y, Rajagopalan A, Flietner E, Wilson K, Zhang X, Shinn P, Klumpp-Thomas C, McKnight C, Itkin Z, Chen L, Kazandijian D, Zhang J, Michalowski AM, Simmons JK, Keats J, Thomas CJ, Mock BA. Drug combinations identified by high-throughput screening promote cell cycle transition and upregulate Smad pathways in myeloma. Cancer Lett. 2023 Aug 1;568:216284. doi: 10.1016/j.canlet.2023.216284. Epub 2023 Jun 24. PMID: 37356470; PMCID: PMC10408729.
SEQUENCE No. (e.g., 1, 2, 3, etc.); […] (e.g., Cells, Incubation, Reagent, etc.); VALUE and DESCRIPTION.
1; Cells; 5 uL; white, solid bottom 1536-well Greiner assay plate.
2; Compounds; 23 nL; Kalypsis pin tool (Wako USA) equipped with a 1536-well pin head to transfer to the assay plates.
3; Incubation; 48 hours; 37C incubation.
4; Reagent;5uL; CellTiter Glo (Promega).
5; Detector; 425V; Luminescence; Viewlux PerkinElmer.
NOTES (numbers refer to Sequence numbers above)
1. The cell-based screening methods employed in this study were like those previously published. Briefly, the corresponding myeloma cell lines were screened in 1,536-well plates with 500 cells, 5-uL per well for inhibition of cell viability (assessed by measuring ATP levels with CellTiterGlo).
2. NCATS MIPE 4.0 library of approved and investigational drugs were added using the Kalypsis pin tool. Wells treated with DMSO only for 100% viability and media only for 0% viability were used as controls.
3. The assay plates were covered and incubated for 48 hours in a 37C, 5% CO2 incubator with controlled humidity.
4. After 48 hours, CellTilter-GloTM luminescent substrate mix (Promega) reagent was added to the assay plate and plates we incubated for 5 min at room temperature.
5. Signal was measured as median relative luminescence units on a ViewLux (PerkinElmer) multiplate reader.
[1] Heske CM, Davis MI, Baumgart JT, Wilson K, Gormally MV, Chen L, Zhang X, Ceribelli M, Duveau DY, Guha R, Ferrer M, Arnaldez FI, Ji J, Tran HL, Zhang Y, Mendoza A, Helman LJ, Thomas CJ. Matrix Screen Identifies Synergistic Combination of PARP Inhibitors and Nicotinamide Phosphoribosyltransferase (NAMPT) Inhibitors in Ewing Sarcoma. Clin Cancer Res. 2017 Dec 1;23(23):7301-7311. doi: 10.1158/1078-0432.CCR-17-1121. Epub 2017 Sep 12. PMID: 28899971; PMCID: PMC6636827.
Regarding `COC1=C2C[C@@H](C)C[C@H](OC)[C@@H](O)[C@@H](C)C=C(C)[C@H](OC(N)=O)[C@@H](OC)C=CC=C(C)C(=O)NC(=CC1=O)C2=O`, the Potency is 37.2 nM (active).

With `O=C1NC(=O)[C@@H](c2cn3c4c(cccc24)CCC3)[C@H]1c1c[nH]c2ccccc12`, the Potency is 132 nM (active).

Take `C[C@H]1[C@@H](OC(=O)CCC(=O)O)O[C@@H]2O[C@@]3(C)CC[C@@H]4[C@H](C)CC[C@@H]1[C@@]24OO3`: the Potency was 4690 nM (active).

`CN[C@@H]1C[C@H]2O[C@@](C)([C@H]1OC)n1c3ccccc3c3c4c(c5c6ccccc6n2c5c31)C(=O)N[C@H]4O`: the Potency was 264 nM (active).

As for `CN(C)c1ccc(C(=O)NCCCCCCC(=O)NO)cc1`, the Potency was 469 nM (active).

With `CCc1nc(-c2cccc(C)c2)c(-c2ccnc(NC(=O)c3ccccc3)c2)s1`, the Potency is 16600 nM (active).

For the compound `Cc1ccc2nc(NCCN)c3ncc(C)n3c2c1`, the Potency was 1320 nM (active).

As to `CC(=O)OC[C@@H]1O[C@@H](n2ccc(=O)[nH]c2=O)[C@H](OC(C)=O)[C@H]1OC(C)=O`, the Potency entry was “inactive”.

As to `C=C1C(=O)O[C@H]2[C@@H]1CCC(C)=CCC[C@@]1(C)O[C@@H]21`, the Potency was 4180 nM (active).

For the compound `CCC[C@@H](C=O)NC(=O)[C@H](CC(C)C)NC(=O)[C@H](CC(C)C)NC(=O)OCc1ccccc1` (Cbz-Leu-Leu-[Nva]-aldehyde), the Potency was 935 nM (active).

`CCOC(=O)N1CCN([N+]([O-])=NOc2ccc([N+](=O)[O-])cc2C#N)CC1`: the Potency is 833 nM (active).

In the case of `C=CCNC1=C2C[C@@H](C)C[C@H](OC)[C@@H](O)[C@@H](C)C=C(C)[C@H](OC(N)=O)[C@@H](OC)C=CC=C(C)C(=O)NC(=CC1=O)C2=O`, the Potency is 526 nM (active).

Regarding `CN(C)CCN1C(=O)c2cccc3cc(N)cc(c23)C1=O`, the Potency was 23500 nM (active).

For `CN1CCc2c(c3ccccc3n2Cc2ccc(C(=O)NO)cc2)C1`, the Potency was 18700 nM (active).

As to `CC(=O)[C@]1(O)Cc2c(O)c3c(c(O)c2[C@@H](O[C@H]2C[C@H](N)[C@@H](O)[C@H](C)O2)C1)C(=O)c1ccccc1C3=O`, the Potency is 132 nM (active).

In the case of `COc1ccc(C=Cc2cc(OC)c(OC)c(OC)c2)cc1NC(=O)[C@H](N)CO`, the Potency was 2.6 nM (active).

As for `COc1cc(N2CCC(C(N)=O)CC2)ccc1Nc1nc(N)c(Cl)c(Nc2ccccc2S(=O)(=O)C(C)C)n1`, the Potency was 935 nM (active).

For `Oc1ccc(-c2ccc(-c3cc(Nc4cccc(CNC5CC5)c4)n[nH]3)cc2)c(O)c1`, the Potency was 1480 nM (active).

Regarding `COc1cc([C@@H]2c3cc4c(cc3[C@H](O)[C@H]3COC(=O)[C@@H]23)OCO4)cc(OC)c1OC`, the Potency was 29.6 nM (active).

Turning to `NC(=O)Nc1sc(-c2ccc(F)cc2)cc1C(N)=O`, the Potency is 2090 nM (active).

For `CCN(C(=O)c1c(O)c2c(Cl)cccc2n(C)c1=O)c1ccccc1`, the Potency result was “inactive”.

Take `CCc1ccc(C(=O)Nc2cc(CN3CCN(C)CC3)cc(C(F)(F)F)c2)cc1C#Cc1cnc2ccnn2c1`: the Potency was 1870 nM (active).

`Cc1cncc2cccc(S(=O)(=O)N3CCCN(C(=O)CN)C[C@@H]3C)c12`: the Potency is 1480 nM (active).

As to `CCN(CC)CCNC(=O)c1c(C)[nH]c(C=C2C(=O)Nc3ccc(F)cc32)c1C`, the Potency was 8550 nM (active).

Take `CC(C=CC=C(C)C=CC1=C(C)CCCC1(C)C)=CC=CC=C(C)C=CC=C(C)C=CC1=C(C)CCCC1(C)C`: the Potency was 9350 nM (active).

For the compound `c1coc(CNc2ncnc3nc[nH]c23)c1`, the Potency is 2090 nM (active).

For the compound `CC(=O)ON=C1C(c2c(O)[nH]c3cc(Br)ccc23)=Nc2ccccc21`, the Potency is 9350 nM (active).

Consider `O=C1c2c(O)cccc2[C@@H]([C@@H]2O[C@H](CO)[C@@H](O)[C@H](O)[C@H]2O)c2cc(CO)cc(O)c21`, for which the Potency result was “inactive”.

In the case of `COc1ccc(S(=O)(=O)Nc2cccnc2Nc2ccc(O)cc2)cc1`, the Potency is 37.2 nM (active).

As to `CNC(=O)Nc1ccc(-c2nc(N3CC4CCC(C3)O4)c3cnn(C4CCC5(CC4)OCCO5)c3n2)cc1`, the Potency was 833 nM (active).

As to `CC(=O)SCC(Cc1ccccc1)C(=O)NCC(=O)OCc1ccccc1` (stereo not given), the Potency was 2640 nM (active).

For the compound `Cc1ncc(-c2ccnc(Nc3ccc(S(C)(=O)=O)cc3)n2)n1C(C)C`, the Potency was 3320 nM (active).

Turning to `C[C@](Cc1c[nH]c2ccccc12)(NC(=O)OC1C2CC3CC(C2)CC1C3)C(=O)NC[C@H](NC(=O)CCC(=O)O)c1ccccc1` (stereo not given in full), the Potency result was “inactive”.

As for `CC(C)NC[C@@H](C(=O)N1CCN(c2ncnc3c2[C@H](C)C[C@H]3O)CC1)c1ccc(Cl)cc1`, the Potency is 1660 nM (active).

As for `CC(C=CC1=C(C)CCCC1(C)C)=CC=CC(C)=CC(=O)Nc1ccc(O)cc1`, the Potency was 9590 nM (active).

As for `COc1cc2ncnc(Nc3cccc(Br)c3)c2cc1OC`, the Potency was 11.8 nM (active).

`Cc1onc(-c2ccccc2)c1C(=O)N[C@@H]1C(=O)N2[C@@H](C(=O)O)C(C)(C)S[C@@H]12`: the Potency result is “inactive”.

`CN(C)CC(=O)N1CCC(c2ccc(NC(=O)c3ncc(C#N)[nH]3)c(C3=CCCCC3)c2)CC1`: the Potency is 26400 nM (active).

For the compound `c1ccc(CNc2nc(NCc3ccccc3)c3ccccc3n2)cc1`, the Potency was 20900 nM (active).

In the case of `CCS(=O)(=O)Nc1ccc2[nH]c(O)c(C(=Nc3ccc(CN4CCCCC4)cc3)c3ccccc3)c2c1`, the Potency was 2090 nM (active).
